Numbering of substitutions follows the chain as printed. The full ranking holds about 5,800 sequences; the median of “enrichment r” is about 0.54, and the highest 2% start at about 16. The list comes from a sample in which the highest values are over-represented; it also holds similar and randomly drawn sequences.
B1: chr12:2800410:2800520:+|CDS|ENSG00000004478|unk|total|mutant (ssRNA)
RNA: GGGAGUUCUACAGUCCGACGAUCAAAUACAAGCAAGCUUUACUACAGUAUAAGAAGAUCGUGUCUUGGCUGGAAUAUGAGUCCCGUUUUUCCAAUGAGGAAGCACAGAAAGCACAGGCCCUUCGACUGGCCUCUCACCUCAACCAACAGAGGAUUGAGCAUCA
B2: chr11:46743636:46743700:-|3pUTR|ENSG00000175216|msi1_unk|total|mutant (ssRNA)
RNA: GGGAGUUCUACAGUCCGACGAUCUUGUAAAAUUGUCCUAAUCUUUCCCCGCUUUUUAACCGUUAAUAUCCGAAACUCUUUAACCGUUUUCCUUUCAGUUUGUGAGCUCUUCUCUGUCGCCCUGAAGGGUCACUGUAUUCUGUACAACAGAGGAUUGAGCAUCA
B3: chr2:166409664:166409935:-|three_prime_utr|ENSG00000136546|control|control|control (ssRNA)
RNA: GGGAGUUCUACAGUCCGACGAUCUGUGGUAACAAGCCAAGCUUUUAAUGUCAUUGUUAUGGUUCUUAUAUGUUUCCAAGCAAUAGCCAUGAUGAUAGACACUGAUGUUCAGAGUCUACAAAUGUCCAUUGCUCUCUACUGGAUCAACAGAGGAUUGAGCAUCA
B4: ENSG00000070961:be:win_5601|3pUTR|ENSG00000070961|bound_else_gene|NA|bound_elsewhere_windowed (ssRNA)
RNA: GGGAGUUCUACAGUCCGACGAUCGAGGUAGCAUGAUAUGCUGGAAAGCAUAUUAGACUAGGAGUCAAGACCUGGUUUCUAGUCUUGGUUUUGCCAUUAAUGUGCUGCAUGAUCUUGGGAAAAUCAUUUACCCUAAAUAAGGGUCAACAGAGGAUUGAGCAUCA
B5: chr19:7961171:7961272:-|3pUTR|ENSG00000066044|msi1|FALSE|unique (ssRNA)
RNA: GGGAGUUCUACAGUCCGACGAUCGGCGGGAUUCCCGCUUCUGAAACUCCCCCUGGAGUCUCACUCCCACACAUGCCCAUAGCUAGCAUUCAACAGAGAACUCUGUCUUAAGCUUCAACUGUGAAAAUGAUGACGGGCUUGUAGCAACAGAGGAUUGAGCAUCA
B6: chr8:52110837:52113338:-|three_prime_utr|ENSG00000147488|control|control|control (ssRNA)
RNA: GGGAGUUCUACAGUCCGACGAUCCCCCGGAAUGCAAAGCUCUACUGGAAAGUAUCAAACAGGCAGUGAAGGGUAUCCAUGUGUAGGAUCACAGCGCUGCCGGGCAACAGAAGUUACCAACAGCAGUAAACUCCAGAUGGAUCUCAACAGAGGAUUGAGCAUCA
B7: ENSG00000107863:be:win_4051|CDS|ENSG00000107863|bound_else_gene|NA|bound_elsewhere_windowed (ssRNA)
RNA: GGGAGUUCUACAGUCCGACGAUCGUGCAGGAGGAAAGCACAGUAGACUCCCAGCCAGUGCCAAACAUAGAUCAUUUACUCACCAACAUUGGAAGGACAGGAGUCUCCCCAGGAGAUGUAUCAGAUUCAGCUACUAGUGACUCACAACAGAGGAUUGAGCAUCA
B8: ENSG00000107863:be:win_5501|CDS|ENSG00000107863|bound_else_gene|NA|bound_elsewhere_windowed (ssRNA)
RNA: GGGAGUUCUACAGUCCGACGAUCCUGUAAACCGGUUAAAACCAAAAUGCUCAGCCCAGGACCUUUCCAUCUCAGACUGGCUGGCCAGGGAACGCCUACGCACCAGUACCUCUGACCUUAGCAGAGGAGAAAUCGGAGAUCCCCCAACAGAGGAUUGAGCAUCA
B9: chr2:216672374:216672548:-|3pUTR|ENSG00000115461|msi1|total|mutant (ssRNA)
RNA: GGGAGUUCUACAGUCCGACGAUCUUUUUCUUUUUUUUUUUGAAGACAGCAAUAACCACAGUACAUAUUACUGCCGUUCUCUACCGUUUUACAUACAUUCAUACCAUAACUCUGUUCUCUCCUCUUUUUUGUUUUCAACUUUAACAACAGAGGAUUGAGCAUCA
B10: chr10:16593140:16593241:-|3pUTR|ENSG00000148484|unk|FALSE|unique (ssRNA)
RNA: GGGAGUUCUACAGUCCGACGAUCUUAUUUUUCUUUUCACUCUCUUUCUAAUGCUUCCCACCUUACCUUUUAGAUUCUUUUGCUAGGUGGGAGAUUGUUAUAAGGUCUUUAAACCAUUUCCAUUUGUUUCUUUAACAUUACCAACAACAGAGGAUUGAGCAUCA
B11: chr2:216672374:216672548:-|3pUTR|ENSG00000115461|msi1|FALSE|unique (ssRNA)
RNA: B9 RNA with C73U, C74A, C83U, C84A
B12: chr5:113594843:113594944:+|3pUTR|ENSG00000047188|msi1|total|mutant (ssRNA)
RNA: GGGAGUUCUACAGUCCGACGAUCCAACAUAAAAUCUUGAGAACCUUCUACUUUCUCUGGGAAAGCAUUAUACCGUGGUGCAUCCGUUCCGAAAGUCAGCUAUGAUUUUGCCUACCGUUCCCGUUAUCCGCUUUGGGGUUUUCUCAACAGAGGAUUGAGCAUCA
B13: chr5:113594843:113594944:+|3pUTR|ENSG00000047188|msi1|FALSE|bound_elsewhere (ssRNA)
RNA: GGGAGUUCUACAGUCCGACGAUCCAACAUAAAAUCUUGAGAACCUUCUACUUUCUCUGGGAAAGCAUUAUAUAGUGGUGCAUUAGUUUAGAAAGUCAGCUAUGAUUUUGCCUAUAGUUCUAGUUAUUAGCUUUGGGGUUUUCUCAACAGAGGAUUGAGCAUCA
B14: chr1:93361585:93361687:+|3pUTR|ENSG00000117505|unk|total|mutant (ssRNA)
RNA: GGGAGUUCUACAGUCCGACGAUCUUUAACUUGCCGUUACCGUUUACUUAUUGUUUUCCGAAUUACUUUUACAUUUUCCCAACCCGAUGGCCCCGAGUCCAACAUUACCUUUUGAGAUGACAUUAUUGUCUCCAUAAUUGAGUGCAACAGAGGAUUGAGCAUCA
B15: chr3:15254852:15254953:-|3pUTR|ENSG00000131370|msi1|FALSE|unique (ssRNA)
RNA: GGGAGUUCUACAGUCCGACGAUCAAACUGUUAAUUCUGUCACAGCCUGUAUAUUUUAGUCAUUUGUAAAUCUCUUCAUACAAUAGUGACUUCUUUUUUGACUGAUACAGUAUCUUAAUUACAAGGUUAUUUUGUACUUGUCUUCAACAGAGGAUUGAGCAUCA
B16: chr10:117282838:117282939:-|3pUTR|ENSG00000165650|unk|FALSE|bound_elsewhere (ssRNA)
RNA: GGGAGUUCUACAGUCCGACGAUCCCCCUUGUGUUAUUUUUCUUCCUCUUGGUUUUUGAAUUAGUGUUAAAUAGAAUACUGUCUAGAUUCUUAAAAUAUUUUCAUUUCCAUCAUGGUUAUAACAAAUUUGCUGCAUGCCCAAACCAACAGAGGAUUGAGCAUCA
B17: chr7:123541454:123541562:-|3pUTR|ENSG00000128609|unk|FALSE|unique (ssRNA)
RNA: GGGAGUUCUACAGUCCGACGAUCUCCAUAGUGUCAUUUUAUUUUAGUCAUUAUUGAAUUAUACCAUUUACUCUGUUUUCUUAUAGUCUUAAUUUUAUUAUAUUUUGUUGUUACUGUAUUAUAUUUGAAAACCUUCAAAUUAGACAACAGAGGAUUGAGCAUCA
B18: chr1:93361585:93361687:+|3pUTR|ENSG00000117505|unk|FALSE|unique (ssRNA)
RNA: B14 RNA with C33U, C34A, C39U, C40A, C57U, C58A, C83U, C84A, C92U, C93A
B19: ENSG00000165219:stop:overlap|stop_codon|ENSG00000165219|stop_codon|NA|stop_codon (ssRNA)
RNA: GGGAGUUCUACAGUCCGACGAUCUACCUAUAGGUAAAGAGAAUUUCUCGUAUUGGAGCUUUCUCUUAAAUCUAAUAUUUCAUUAGCCUUUGUUAUUGCUGAGUGUUUUGGAACAUAUGUUUAAGUACUUGGGAAAGUCUUUCUCAACAGAGGAUUGAGCAUCA
B20: chr10:30313878:30313980:-|CDS|ENSG00000107951|unk|FALSE|unique (ssRNA)
RNA: GGGAGUUCUACAGUCCGACGAUCUGUUUUUAUAUUUAAGCCCUUCAUGUACUUACUCAUUUUUUCUUCUGUGUAAUAAUCUAUAGGGAAGGGAGCAAAACAAACCUGAUUCUUCUCCUCUGUACAUUCAGAAUCCAUUUGAAACAACAGAGGAUUGAGCAUCA
B21: ENSG00000079335:stop:overlap|stop_codon|ENSG00000079335|stop_codon|NA|stop_codon (ssRNA)
RNA: GGGAGUUCUACAGUCCGACGAUCUUGGUGGAAAUCUUUCAAAAACACAAAACAUGGAACGAUUUGGAGAGGUAAGUUUUCCCUAGGAGAUUCUAUCUUCUUAAAACUGAUGUUCUGCAUUUGUUUCUCAGUUGGACCUAUAUACAACAGAGGAUUGAGCAUCA
B22: chr9:34635388:34635489:-|3pUTR|ENSG00000147955|msi1|FALSE|unique (ssRNA)
RNA: GGGAGUUCUACAGUCCGACGAUCGGGAUAUCCAUGCUUAUGUAUCCAAACACAGAGACCCAUGGGAACAAAUGAGACACAUAUAGAUACUGAGACCUGUGUGUACAGUAGGACCAUGCACUCACACCCAUCUGGAGAGGGAGCCAACAGAGGAUUGAGCAUCA

Molecular target: MSI1 full-length (mouse, UniProt Q61474 1-362)
Assay: nsRBNS (natural sequence RNA bind-n-seq); RBNS binding buffer (assumed for nsRBNS): 25 mM Tris pH 7.5, 150 mM KCl, 3 mM MgCl2, 0.01% Triton X-100, 500 ug/ml BSA, 20 U/ml SUPERase-In, 4 C; UNK is unkempt and MSI1 is Musashi-1; names of the RNAs are library labels; protein concentration not given here; high values mean tight binding

Chain of MSI1 full-length (Q61474 whole entry): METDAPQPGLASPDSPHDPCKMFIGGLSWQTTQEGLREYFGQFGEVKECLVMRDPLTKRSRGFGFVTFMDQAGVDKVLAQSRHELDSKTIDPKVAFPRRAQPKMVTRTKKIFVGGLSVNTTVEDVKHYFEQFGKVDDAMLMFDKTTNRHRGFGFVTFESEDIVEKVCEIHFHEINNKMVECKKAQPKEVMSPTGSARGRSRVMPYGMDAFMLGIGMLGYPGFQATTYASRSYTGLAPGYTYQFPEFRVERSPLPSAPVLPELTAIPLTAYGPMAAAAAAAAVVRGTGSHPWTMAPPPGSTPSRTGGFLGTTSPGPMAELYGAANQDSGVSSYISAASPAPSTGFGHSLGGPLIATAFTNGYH

Binder | binding signal [enrichment R]
B1 | 0.381
B2 | 0.866
B3 | 0.263
B4 | 0.263
B5 | 0.313
B6 | 0.319
B7 | 1.93
B8 | 0.497
B9 | 7.36
B10 | 10.5
B11 | 21.2
B12 | 0.394
B13 | 31.3
B14 | 1.55
B15 | 0.848
B16 | 3.9
B17 | 42.9
B18 | 56.8
B19 | 1.03
B20 | 1.04
B21 | 4.56
B22 | 0.728
